Drawing on PubChem BioAssay (NCATS), this text covers activity, negative = cell killing and Potency for 22 compounds.

Test [1] can be described thus: Drug repurposing screens with cells derived from glioblastoma tumor samples (AID 1345199). Further: nearly all actives have a fitted effect of over 40% in size. The settings on record: GBM patient neurospheres viability, ATP luminescence, 48 h. In outline:
(§1)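 Four patient lines of CD133+ GBM neurospheres were screened at several concentrations; hits were retested in those lines plus three slower-growing GBM lines, using 48-hour treatment and ATP-based viability.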

Another test deals with astro (control astrocytes). The test is described as above. The conditions noted are these: viability, ATP luminescence, 48 h; series mostly up to 45.9 µM. In outline:
as §1

[2] abbreviates: at 45.9 µM (top of the series), tumour line B.
Setting [3] is: at 45.9 µM (top of the series), tumour line D.
[4] abbreviates: at 46 µM (top of the series), tumour line A.
[5] abbreviates: at 46.1 µM (top of the series), tumour line C.
[6] abbreviates: at 20 µM (top of the series), tumour line C.
[7] abbreviates: at 21.2 µM (top of the series), tumour line B.
Setting [8] is: at 21.2 µM (top of the series), tumour line D.
[9] abbreviates: at 21.3 µM (top of the series), tumour line A.

Where “and” joins values, the source holds several entries; their conditions need not be identical. Identical values can stand only once. Inconclusive results are not listed. A structure can be active in one record and inactive in another. A number with no mark means an inactive call. Calls of active or inactive are those of the source. The call rests on the fitted dose curve; in most records, active means well fitted inhibition curve with a large enough effect; inconclusive means small, poorly fitted or top-dose-only effect; inactive means flat fitted curve, though single readings scatter.
On the % scale 0 is the no-effect control and ±100 the full control effect; potency means the concentration at half of the fitted maximal effect.

`NCCNC(=O)c1ccc(Cl)cn1`: the activity, negative = cell killing in test [1] (setting [2]) was -0.687%; in test [1] (setting [3]), -7.85%; in test [1] (setting [4]), -29.4%; in test [1] (setting [5]), -12.2%. Also, the Potency result in the test with astro is “inactive”.

On to `NS(=O)(=O)c1cc(C(=O)O)cc(N2CCCC2)c1Oc1ccccc1`, for which the activity, negative = cell killing is 0.209% in test [1] (setting [6]), -9.72% in test [1] (setting [7]), -3.36% in test [1] (setting [8]) and -12.4% in test [1] (setting [9]). Besides, the Potency result in the test with astro is “inactive”.

Consider `CCOCCn1c(N2CCCN(C)CC2)nc2ccccc21`, for which the figures for the activity, negative = cell killing in test [1] (setting [2]), in test [1] (setting [3]) and in test [1] (setting [5]) were -14.8%, -9.28% and -16%, respectively. Also, the Potency in test [1] (tumour line A) is 17.8 µM (active).

For `CCN1CCN(C(=O)N[C@@H](C(=O)N[C@@H]2C(=O)N3C(C(=O)O)=C(CSc4nnnn4C)CS[C@H]23)c2ccc(O)cc2)C(=O)C1=O`, the activity, negative = cell killing was -8.4% in test [1] (setting [2]), 9.51% in test [1] (setting [3]), -15% in test [1] (setting [4]) and 0.963% in test [1] (setting [5]).

Regarding `CC(=O)OCC1=C(C(=O)O)N2C(=O)[C@@H](NC(=O)CSc3ccncc3)[C@H]2SC1`, the activity, negative = cell killing in test [1] (setting [2]) was -6.44%; in test [1] (setting [3]), -23.6%; in test [1] (setting [4]), -34.9%; in test [1] (setting [5]), -18.9%.

With `COc1cc(C)nc(-n2nc(C)cc2OC)n1`, the activity, negative = cell killing in test [1] (setting [6]) was 16.5%; in test [1] (setting [7]) it was 1.89%; in test [1] (setting [8]), -16%; in test [1] (setting [9]), -15.4%. Moreover, the Potency result in the test on astro is “inactive”.

As to `CN(C)CCOC(c1ccc(Cl)cc1)c1ccccn1` (configuration not stated), the results for the activity, negative = cell killing in test [1] (setting [2]), in test [1] (setting [3]) and in test [1] (setting [5]) were -15.3%, -15.7% and 3.84%, respectively. Also, the Potency in test [1] (tumour line A) was 15.8 µM (active).

Consider `C=C[C@H]1CN2CC[C@H]1C[C@@H]2[C@@H](O)c1ccnc2ccc(OC)cc12`, for which the activity, negative = cell killing in test [1] (setting [2]) is -7.35%; in test [1] (setting [3]) it was -6.69%; in test [1] (setting [5]), 11.9%. In addition, in test [1] (tumour line A), the Potency was 12.6 µM (active).

Turning to `N#CCC(=O)NN`, the activity, negative = cell killing was -9.6% in test [1] (setting [2]), -5.43% in test [1] (setting [3]), -40.8% in test [1] (setting [4]) and -7.01% in test [1] (setting [5]). Further, the Potency entry with astro was “inactive”.

`O=C(O)CCNC(=O)c1ccccc1`: the activity, negative = cell killing in test [1] (setting [2]) was -3.69%; in test [1] (setting [3]), -10.8%; in test [1] (setting [4]), -25.4%; in test [1] (setting [5]), -11.5%. In addition, the Potency result with astro is “inactive”.

For `CCOc1ccccc1OCCN[C@H](C)Cc1ccc(OC)c(S(N)(=O)=O)c1`, the values for the activity, negative = cell killing in test [1] (setting [2]), in test [1] (setting [3]) and in test [1] (setting [5]) were -15.7%, -16.9% and -16.6%, respectively. The Potency in test [1] (tumour line A) was 35.5 µM (active).

`O=S(c1cc(Cl)cc(Cl)c1O)c1cc(Cl)cc(Cl)c1O`: the values for the activity, negative = cell killing in test [1] (setting [2]), in test [1] (setting [3]) and in test [1] (setting [5]) were -23.8%, -25% and -26.7%, respectively. The Potency in test [1] (tumour line A) was 28.2 µM (active).

For the compound `COc1ccc(-c2cc(C(F)F)nn2-c2ccc(S(N)(=O)=O)cc2)cc1F`, the activity, negative = cell killing in test [1] (setting [2]) is -10.4%; in test [1] (setting [3]), -9.89%; in test [1] (setting [4]), -29.7%; in test [1] (setting [5]), 2.98%.

For `CC(C)Cc1ccc(CC(=O)O)cc1`, the activity, negative = cell killing in test [1] (setting [2]) is -12.1%; in test [1] (setting [3]), -2.06%; in test [1] (setting [4]) it was -12.4%; in test [1] (setting [5]), 9.2%.

With `CCc1ccc(C(=O)C(C)CN2CCCCC2)cc1` (configuration not stated), the results for the activity, negative = cell killing in test [1] (setting [2]), in test [1] (setting [3]) and in test [1] (setting [5]) were -6.35%, -22.1% and -19%, respectively. Besides, in test [1] (tumour line A), the Potency is 17.8 µM (active).

`NC(=O)n1c(O)c(C(=O)c2cccs2)c2cc(Cl)ccc21`: the figures for the activity, negative = cell killing in test [1] (setting [2]) and in test [1] (setting [3]) were -6.38% and -26.9%, respectively. The Potency in test [1] (tumour line A) is 22.4 µM (active); in test [1] (tumour line C), 18.4 µM (active).

For the compound `CCN(CC)CCNC(=O)c1cc(Br)c(N)cc1OC`, the results for the activity, negative = cell killing in test [1] (setting [2]), in test [1] (setting [3]) and in test [1] (setting [5]) were -11.2%, -11.8% and -28.9%, respectively. In addition, the Potency in test [1] (tumour line A) is 7.94 µM (active).

As to `COc1cc(C(=O)NCc2ccc(OCCN(C)C)cc2)cc(OC)c1OC`, the activity, negative = cell killing in test [1] (setting [6]) was -15.6%; in test [1] (setting [7]), -6.09%; in test [1] (setting [8]), -9.89%; in test [1] (setting [9]), -23.1%. Further, the Potency result in the test with astro is “inactive”.

`CN(Cc1ccc(C(C)(C)C)cc1)Cc1cccc2ccccc12`: the activity, negative = cell killing was -23.3% in test [1] (setting [2]); -13.6% and -21.7% in test [1] (setting [5]). Besides, the Potency in test [1] (tumour line A) was 22.4 µM (active); in test [1] (tumour line B) it was 12.6 µM (active); in test [1] (tumour line D), 22.4 µM (active). In the test with astro, the Potency result was “inactive”.

As for `O=C(O)C(Cc1cc(I)c(O)c(I)c1)c1ccccc1` (configuration not stated), the activity, negative = cell killing is 4.75% in test [1] (setting [2]), -5.57% in test [1] (setting [3]), -25.7% in test [1] (setting [4]) and -25.5% in test [1] (setting [5]).

Turning to `CC[C@H](c1ccc(O)cc1)[C@@H](CC)c1ccc(O)cc1`, the activity, negative = cell killing in test [1] (setting [6]) is -16.2%; in test [1] (setting [7]), 5.51%; in test [1] (setting [8]), -30%. Further, the Potency in test [1] (tumour line A) was 14.1 µM (active).

`O=C(O)Cc1csc(-c2ccc(Cl)cc2)n1`: the activity, negative = cell killing in test [1] (setting [2]) was -6.84%; in test [1] (setting [3]), 8.21%; in test [1] (setting [4]), -20.7%; in test [1] (setting [5]) it was -23.2%. The Potency entry in the test with astro is “inactive”.
